Compound activity (PubChem)
VP16 counter: counter-screen for ROR gamma inhibitors: Gal4-VP16 reporter. Drosophila S2 Gal4-VP16 UAS-luciferase, luminescence, 20 h. AID 2546. 310,000 compounds, 3.5% hits. Potency, µM (top dose mostly 53.6 µM), for inactives: at the top dose activity, negative = inhibition, usual class: inhibitors;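 also: Gal4-VP16 expression switched on by copper sulfate through the metallothionein promoter; nearly all actives have a fitted effect of over 50% in size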
RORgamma inh: inhibitors of mouse ROR gamma transcriptional activity | P51450 | Drosophila S2 Gal4-RORgamma UAS-luciferase reporter, 20 h | Potency, µM (series often up to 53.6 µM), for the others: top-dose activity change, negative = inhibition, actives largely listed as inhibitors | 310,000 compounds, 5.4% hits | AID 2551; also: nearly all actives have a fitted effect of over 60% in size
Target sequence (P51450 whole entry, looked up, the tested form may be a part): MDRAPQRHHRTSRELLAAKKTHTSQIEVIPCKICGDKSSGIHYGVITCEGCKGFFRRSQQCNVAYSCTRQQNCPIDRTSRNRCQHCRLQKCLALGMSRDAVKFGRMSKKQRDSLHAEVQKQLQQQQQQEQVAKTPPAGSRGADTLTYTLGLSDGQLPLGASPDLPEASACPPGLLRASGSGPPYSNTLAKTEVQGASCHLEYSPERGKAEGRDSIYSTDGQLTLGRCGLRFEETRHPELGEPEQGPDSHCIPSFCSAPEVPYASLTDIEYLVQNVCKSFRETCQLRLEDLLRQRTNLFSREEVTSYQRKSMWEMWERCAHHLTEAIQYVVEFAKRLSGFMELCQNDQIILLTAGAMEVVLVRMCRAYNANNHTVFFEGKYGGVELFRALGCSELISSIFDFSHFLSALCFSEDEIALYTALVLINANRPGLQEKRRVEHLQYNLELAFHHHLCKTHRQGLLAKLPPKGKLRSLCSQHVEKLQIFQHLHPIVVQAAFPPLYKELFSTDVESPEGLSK
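Compounds are pin-transferred onto Drosophila Schneider cells expressing a copper-inducible Gal4–ROR gamma transactivation domain fusion. After 1 hr, copper sulfate is added to 700 uM final; luciferase is read 20 hr later.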
TDP1 cell CPT: growth inhibition of DT40 Tdp1-/-;hTDP1 cells with camptothecin (screen for TDP1 inhibitors) | AID 686979 | 420,000 compounds, 12% hits | Potency, µM (series often up to 46.2 µM), inactives show top-dose activity change, negative = growth inhibition, actives largely listed as inhibitors | chicken DT40 Tdp1-/-;hTDP1 cells + 20 nM CPT, ATP luminescence, 48 h; also: nearly all actives have a fitted effect of over 55% in size
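Chicken DT40 Tdp1-/- cells stably complemented with human TDP1 were seeded at 400 cells/well in medium containing 20 nM camptothecin, exposed to pin-transferred compounds, and grown at 37 °C for at least 48 hr. Viability was read as ATP luminescence.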
TDP1 block: blocks human tyrosyl-DNA phosphodiesterase 1 | recombinant TDP1, AlphaScreen DNA substrate cleavage | 350,000 compounds, 0.28% hits | Potency, µM (highest dose often 130 µM), for the others: at the top dose activity change, negative = inhibition, hits mostly inhibitors | AID 485290 | Q9NUW8; also: nearly all actives have a fitted effect of over 40% in size
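Signal: AlphaScreen proximity between streptavidin donor and anti-FITC acceptor beads on intact substrate. Reaction: Tdp1 1 nM, substrate 15 nM final, 5 min RT after 15 min compound preincubation.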
TDP1 cell noCPT: qHTS for Inhibitors of human tyrosyl-DNA phosphodiesterase 1 (TDP1): qHTS in cells in absence of CPT; Potency, µM (top dose mostly 46.2 µM), for inactives: at the highest dose activity change, negative = growth inhibition, hits mostly inhibitors; DT40 Tdp1-/- hTDP1 cells, no CPT, ATP luminescence, 48 h; 420,000 compounds, 15% hits; also: nearly all actives have a fitted effect of over 55% in size
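Camptothecin absent (DMSO only). Human TDP1-complemented DT40 knockout cells, 400 cells/well, 37 °C for minimum 48 hr; ATP measured via CellTiter-Glo, 30 min dark incubation, luminescence.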
An asterisk follows results filed as active; ? = inconclusive; . = not tested or not shown; [ ] = remark or other dose. Compounds with a hit are over-represented: about 19% of the library has one in this group of screens. Calls follow the shape of the dose curve; as a rule, active = well fitted curve in the direction sought with a large enough effect; inconclusive = small, poorly fitted or top-dose-only effect, or another doubt; inactive = no such curve, though single readings can be large; an effect the other way counts as inactive or inconclusive. % is scaled to controls: 0 for no effect and ±100 for the full control effect; potency is read from the fitted curve at half-maximal effect.

SMILES	VP16 counter	RORgamma inh	TDP1 cell CPT	TDP1 block	TDP1 cell noCPT
COc1ccccc1CNC(=O)CCc1nc2ccccc2c(=O)[nH]1	13%	4%	-14%	1%	-26%
Cc1nc2c(ncn2-c2ccccc2)c(=O)n1NC(=O)CN1CCN(C)CC1	-9%	16%	-1%	.	1%
Cc1ccc(/C=C2\SC(=S)N(C3CCS(=O)(=O)C3)C2=O)cc1 (configuration not stated)	-3%	22%	?	0%	15µM*
CCOc1ccc2oc(C(=O)N(C)CCc3ccc(OC)c(OC)c3)c(C)c2c1	.	.	21µM*	0%	?
COC(=O)\C(C(C)=O)=C(/C=C/C=C/C=C/N(C)C)N(C)C	-2%	-18%	?	3.2µM*	21µM*
c1ccc(CCNc2nnnn2-c2ccccc2)cc1	0%	23%	-8%	2%	?
COc1ccc(CCC(=O)N2CCN(S(=O)(=O)c3cccc(Cl)c3)CC2)cc1	.	.	?	2%	?
CCCCCCn1c(N2CCCC2)nc2c1c(=O)n(C)c(=O)n2C	-6%	?	?	8%	18µM*
CC(C)OC(=O)c1nnc(-c2ccccc2)nc1OC(C)C	20%	41%	?	6%	?
CCOc1ccc2c(c1)c(=O)c(C(=O)c1ccccc1)cn2Cc1ccccc1F	.	.	?	3%	21µM*
COc1cccc2c(O)c(-c3ccccc3)c(=O)[nH]c12	.	.	-4%	.	4%
CNC(=O)c1cc(S(=O)(=O)Nc2ccc3c(c2)OCO3)ccc1C	7%	0%	4%	3%	1%
S=c1[nH]nc(-c2ccncc2)n1/N=C/C=C/c1ccccc1	-5%	2.8µM*	-24%	12%	?
COc1ccc(NC(=O)c2cc(C3CCCCN3C(=O)c3cc(F)ccc3C)on2)c(C)c1 (configuration not stated)	.	.	12µM*	.	8.2µM*
Cn1c(=O)c2c(-c3ccccc3)n(-c3ccc(N)cc3)cc2n(C)c1=O	.	.	?	.	15µM*
O=C(Nc1ccc2snnc2c1)N1CCCCC1	-18%	-8%	11%	5%	2%
Cc1ccc(Cl)cc1N1CCN(C(=O)C2CCCN(S(=O)(=O)c3cnc[nH]3)C2)CC1 (configuration not stated)	-5%	8%	15µM*	3%	23µM*
CCOC(=O)c1c(C)[nH]c2cc(Br)c(OC)cc12	?	0%	-1%	4%	-22%
CC(C)c1ccc(NC(=O)C2CCCN2S(=O)(=O)c2ccccc2F)cc1 (configuration not stated)	.	.	?	-2%[56.1 µM]	?
CC(=O)C(=Cc1cn(-c2ccccc2)nc1-c1ccccc1)C(C)=O	-1%	-8%	23µM*	-3%	?
CCCn1c(CCC(=O)O)ccc1-c1ccc(OC)cc1	-17%	31%	-13%	7%	-4%
COc1ccc(Cl)cc1NC(=S)NCCN1CCOCC1	5%	-10%	-9%	5%	5%
O=C(CCc1ccccc1)NC(c1cccs1)c1cc(Cl)c2cccnc2c1O (configuration not stated)	0.79µM*	0.63µM*	3.7µM*	-5%	4.1µM*
COC(=O)C1OC2(OC1C(=O)OC)c1ccccc1-c1ccccc12 (configuration not stated)	-3%	-3%	15%	3%	-19%
CCn1c(C)[n+](Cc2ccccc2)c2ccc(C(=O)OC)cc21	-3%	-4%	2%	5%	-25%
SMILES	VP16 counter	RORgamma inh	TDP1 cell CPT	TDP1 block	TDP1 cell noCPT
CC1=NNC(=O)/C1=C\c1cn(-c2ccccc2)nc1-c1cccs1	4.5µM*	?	2.6µM*	8%	2.6µM*
Cc1ccc(Cl)cc1N1CCN(Cc2nc3ccsc3c(=O)[nH]2)CC1	?	11µM*	?	6%	?
CCCCC1=NN(C(=O)c2ccco2)C(O)(C(F)(F)F)C1 (configuration not stated)	18µM*	6.3µM*	0.52µM*	-2%	0.52µM*
Cc1cccc(N2CCN(c3ccc4cc(S(=O)(=O)N5CCCCC5)ccc4n3)CC2)c1C	3%	2%	12µM*	-2%	12µM*
COc1ccc(CNc2ccnc(-c3cccnc3)n2)c(OC)c1	-15%	?	23µM*	.	?
C[C@@H](C(=O)Nc1ccc2ccccc2c1)[C@@H]1C[C@@]1(C)[C@@H](NC(=O)Oc1ccc(F)cc1)c1ccccc1	-5%	-29%	.	4%	.
CCN(Cc1cccs1)C(=O)CN1C(=O)NC2(CCCc3ccccc32)C1=O (configuration not stated)	.	.	21µM*	1%	-19%
O=C(C1=NN(c2ccccc2)C(=O)CC1)N1CCc2ccccc2C1	-10%	24%	-11%	2%	17%
COc1ccc(-c2ccc(N3C(c4cc(OC)cc(OC)c4)=Cc4ccc(OC)cc4C3CC(C)=O)cc2)cc1 (configuration not stated)	.	.	5.2µM*	.	6.5µM*
CCOc1ccc(-c2nnc3sc(COc4ccc(C)cc4)nn23)cc1	2%	-12%	-2%	0%	-24%
O=C(NCC1(c2ccccc2)CCCC1)c1cccc(Br)c1	0%	-9%	15µM*	-8%	13µM*
O=C1CC(c2ccccc2)=NN1c1ccccc1	.	.	?	.	15µM*
CCOc1ccc(/C=N/n2nnnc2N)cc1O	?	?	6%	-2%	-22%
O=C(O/N=C1\C(=O)N(c2ccccc2)c2ccccc21)C1CC1	7%	18%	?	9%	-19%
C=CCC[C@@H](Cc1ccc(F)cc1)C(=O)OC[C@@H](NC(=O)[C@@H](CC=C)CC(=O)N(CCO)Cc1ccccc1)c1ccccc1	.	.	15µM*	-1%	26µM*
CCc1nc(N2CCCC(C)C2)c2oc3ccccc3c2n1 (configuration not stated)	4µM*	-88%	?	1%	?
O=C(O)CC(c1ccccc1)c1ccccc1	-2%	1%	-5%	1%	-36%
CCCn1c(CN2CCN(c3cccc(Cl)c3)CC2)nc2c1c(=O)n(C)c(=O)n2C	?	-5%	5.8µM*	4%	6.5µM*
CCCN1CNc2c(c(=O)[nH]c(=S)n2CCc2ccc3c(c2)OCCO3)C1	.	.	?	1%	?
